Screening data from PubChem BioAssay.
The list is not random: actives were taken first. Their share in the collection is about 3.4%.
TEAD-YAP block = TEAD-YAP interaction inhibition. HEK-TIYL cells, TEAD-Gal4/YAP UAS-luciferase luminescence. inhibition, % at 9.12 µM. 640,000 tested, 1.4% active; in the data active = inhibition above about 32%;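 note: 0% = median of test compound wells and 100% = reference inhibitor wells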
MITF inh = inhibitors of human MITF | O75030 | AlphaScreen MITF homodimerization, bead proximity signal | inhibition, % at 2.6 µM | 650,000 tested, 0.91% active; in the data active = inhibition above about 50%;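 note: 0% = vehicle wells with protein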
GPR151 ag = human GPR151 activation; Q8TDV0; PathHunter beta-arrestin GPR151 cells, luminescence; activation, % at 11.2 µM; 650,000 tested, 1% active; AID 1508602; in the data active = activation above about 4.9%;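 note: 0% = median of compound wells and 100% = cells with positive control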
FBW7 act = activators of human E3 ligase FBW7. 650,000 tested, 0.13% active. AlphaScreen FBW7–phospho-cyclin E peptide binding, activator screen. normalized activity (activation), % at 26.1 µM; in the data active = normalized activity above about 1.9%;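 note: purified mutant Fbw7 with reduced substrate affinity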
GPR151 confirm = confirmation of human GPR151 activators; activation, % at 11.2 µM; 6,700 tested, under 10 active; shares compounds with GPR151 ag; GPR151 PathHunter beta-arrestin cells, luminescence, 90 min; % of EA-reagent control over plate median;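 active = mean percent activation across replicates above the confirmation screen cutoff of 4.91%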
GPR119 ag = counter-screen for GPR151 activators: effect on human GPR119; 6,700 tested, 0.3% active; activation, % at 11.2 µM; GPR119 PathHunter beta-arrestin cells, luminescence, 90 min; 0 = compound-well median, 100 = enzyme-acceptor control; shares compounds with GPR151 ag; AID 1508611;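 active = mean percent activation in the counterscreen above 29.09%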;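 note: counterscreen on off-target GPR119 to flag nonselective hits from the GPR151 activator screen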
Target sequence (Q8TDV5 whole entry, looked up): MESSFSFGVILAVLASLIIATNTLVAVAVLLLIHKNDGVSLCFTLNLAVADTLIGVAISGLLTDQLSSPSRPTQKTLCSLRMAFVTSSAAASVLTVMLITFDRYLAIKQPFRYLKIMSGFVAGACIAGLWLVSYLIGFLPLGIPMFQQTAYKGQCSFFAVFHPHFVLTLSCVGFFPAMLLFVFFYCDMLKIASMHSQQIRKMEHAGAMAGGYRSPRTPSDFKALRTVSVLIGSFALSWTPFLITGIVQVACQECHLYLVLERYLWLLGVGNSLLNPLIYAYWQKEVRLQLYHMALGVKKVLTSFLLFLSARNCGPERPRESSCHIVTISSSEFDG
* marks the source's active call; other numbers are inactive results; . = no result shown.

SMILES	TEAD-YAP block	MITF inh	GPR151 ag	FBW7 act	GPR151 confirm	GPR119 ag
c1ccc(-c2ccnc(Nc3ccc(-n4ccnn4)cc3)n2)cc1	-24	13	-1	0	.	.
Cc1cc(F)ccc1S(=O)(=O)Nc1cc2c(C(=O)O)c(C)oc2c2ccccc12	3	1	6.4*	0	0	-1
CCCNc1nc(-c2ccc(OC)cc2)nc2c1ncn2-c1ccsc1	6	-2	0	0	.	.
COc1cc2nc(CN(C)Cc3cc(C)no3)nc(N)c2cc1OC	-31	17	3	0	.	.
COc1cc([N+](=O)[O-])cc(/C=C2/C(=O)NC(=O)N(c3cccc(C)c3)C2=O)c1O	4	2	5.3*	0	1	7
COc1cccc(/C=N/NC(=O)COc2ccc3ccccc3c2)c1	-6	3	1	0	.	.
CC1CCCCN1S(=O)(=O)c1ccc(NC(=O)CSc2nc3ccccc3o2)cc1 (stereo not drawn)	-1	8	-1	0	.	.
CCc1ccc(N(CC(=O)NC)S(C)(=O)=O)cc1	-3	-12	5.3*	0	0	-10
COC(=O)COc1ccc(/C=C(/C#N)c2ccc([N+](=O)[O-])cc2)cc1Br	11	3	7.2*	0	0	0
COc1ccc(C2CC(=O)N3CN(Cc4ccccc4)CSC3=C2C#N)cc1 (stereo not drawn)	6	8	5.8*	0	-1	-12
Cn1/c(=N/N=C/c2ccc(O)cc2O)sc2ccccc21	-3	-25	-2	0	.	.
Cc1ccc(-c2nnc(N)s2)cc1C	-33	1	5.6*	0	-1	1
Cc1csc(NC(=O)CSc2ccc(-c3cccc([N+](=O)[O-])c3)nn2)n1	-3	7	-3	0	.	.
COc1nc(NCCO)nc(-c2c(C)nn(C)c2C)n1	8	2	14*	0	-1	-9
O=C(O)C1COc2ccccc2O1 (stereo not drawn)	4	21	-1	0	.	.
COCCN1C(=O)C(O)=C(C(=O)c2ccc(C)o2)C1c1ccc(C(C)(C)C)cc1 (stereo not drawn)	7	-1	7.5*	0	0	-2
COc1ccccc1-n1c(CNC(=O)c2ccc(S(=O)(=O)N3CCCCC3)cc2)nnc1SCC(=O)Nc1nccs1	13	2	5.4*	0	-1	-7
CC(C)(C)n1nc2c(c1NC(=O)c1cccc(Cl)c1)CSC2	-9	4	0	0	.	.
CC1CN(c2ncnc3scc(-c4ccc(Cl)cc4)c23)CC(C)O1 (stereo not drawn)	-6	-24	-1	0	.	.
CCOc1ccc(C2=NC(c3ccc(OC)cc3)NC(c3ccccc3O)C2)cc1 (stereo not drawn)	-60	4	6.4*	0	0	-11
O=C(c1c(F)cccc1Cl)N(c1ccccc1)C1C=CS(=O)(=O)C1 (stereo not drawn)	-11	-4	1	0	.	.
CC1CCCN(S(=O)(=O)c2ccc([N+](=O)[O-])cc2)C1 (stereo not drawn)	-4	4	5.7*	0	1	2
Cc1ccc(N2C(=O)NC(=O)/C(=C\c3ccc(O)cc3)C2=O)cc1C	-2	3	-2	0	.	.
CSCC(=O)N1CCCC(C(=O)Nc2ccc(-c3cccc(F)c3)cc2)C1 (stereo not drawn)	-38	-6	5.6*	0	1	5
CN(CC1COCCO1)C(=O)c1cc(COc2c(F)cccc2F)on1 (stereo not drawn)	-9	6	16*	0	0	2
COCCCNC(=S)N1CCCC(c2nc3ccc(C)cc3[nH]2)C1 (stereo not drawn)	-22	-10	5.2*	0	0	-2
CC1=C(C(=O)OCC2CCCO2)C(c2cccc([N+](=O)[O-])c2)C2=C(CCCC2=O)N1 (stereo not drawn)	8	4	6.1*	0	0	8
Cc1ccc(NC(=O)N[C@H]2C[C@H]3C(=O)N[C@@H](CC(C)C)C(=O)N3C2)cc1C	-7	8	-2	0	.	.
COC(=O)c1ccc(/C=C2\NC(=S)N(c3ccc(OC)cc3)C2=O)cc1	12	5	6.7*	0	0	2
Nc1nc(N2CCC(N3CCOCC3)CC2)nc2c1ncn2Cc1ccc(C(F)(F)F)cc1	-11	-8	6.4*	0	-1	-1
